Test results from PubChem BioAssay AID463173 (ICCB-Longwood Screening Facility, Harvard Medical School, 2010).
Hit rate of the full screen: of about 52,000 compounds, about 4,300 (8.3%) were called active. Rule as the data show it: active = survival mostly below about 52% (no sharp cut-off); inactive = mostly above about 56%. What follows is part of a selection rich in actives, with near analogues and random picks from the rest.

Tested on: DeltatarO mutant
Test: growth inhibition of S. aureus wild type versus tarO mutant, primary screen, teichoic acid synthesis inhibitors, RN4220, OD600 (AID 463173)
Conditions: OD600, 18 h, active compounds read low, screened at 18.75 µg/mL (by protocol)

SMILES | survival
COc1nc(-c2ccccc2)ccc1-c1noc(C(C)C)n1 | 91% (inactive)
Cc1ccc(NC(=O)/C=C/c2ccccc2Cl)cc1Cl | 67% (inactive)
CN(C)c1ccc(CNc2nc(-c3ccco3)nn2C(=O)c2cccc([N+](=O)[O-])c2)cc1 | 66% (inactive)
COc1ccccc1CCNC(=O)Cc1c(C)c2cc3c(C(C)(C)C)coc3c(C)c2oc1=O | 101% (inactive)
COc1ccc(OC)c(CCNC(=O)C2=C(C)C(=O)OC23CCC(C)CC3)c1 (stereo unspecified) | 86% (inactive)
CCOC(=O)c1c(-c2ccccc2)csc1NC(=O)c1nc(S(=O)(=O)CC)ncc1Cl | 11% (active)
O=C(NCC1CCCO1)C12CC3CC(CC(C3)C1)C2 (stereo unspecified) | 109% (inactive)
O=C(Nc1ccc(Br)cc1)c1cccc(C(=O)Nc2ccc(Br)cc2)c1 | 72% (inactive)
COc1ccc(CCNC(=O)c2ccc3c(c2)OCO3)cc1 | 110% (inactive)
Cc1ccccc1Nc1c(-c2ccc(N3CCOCC3)cc2)nc2ccc(Br)cn12 | 74% (inactive)
CCOc1ccc(-n2c(=O)c3c(C)c(C(=O)N(C)C)sc3n(CC(=O)Nc3c(C)cc(C)cc3C)c2=O)cc1 | 72% (inactive)
CCCCOC(=O)CSc1ncnc2sc3c(c12)CCC(C)C3 (stereo unspecified) | 17% (active)
CCn1cc(C(=O)N2CCN(c3ccc(C(C)=O)cc3)CC2)c2cc(OC)c(OC)cc2c1=O | 164% (inactive)
N#CC(C#N)=C(C#N)c1cc2c([nH]1)CCCC2 | 81% (inactive)
CCc1ccc(NC(=O)C2CCCN2S(=O)(=O)c2ccc3nc(-c4ccccc4)[nH]c3c2)cc1 (stereo unspecified) | 82% (inactive)
CCc1nn(CCCC(=O)NCc2ccc(OC)c(OC)c2)c(=O)c2cc3occc3n12 | 79% (inactive)
CCOC(=O)c1cc(C)n(CC2CCC(C(=O)Nc3ccc(C)cc3)CC2)c1C (stereo unspecified) | 98% (inactive)
CCCOc1ccc(C(=O)Nc2cc(-c3nc4cc(C)cc(C)c4o3)ccc2C)cc1 | 85% (inactive)
CCOC(=O)c1c(NC(=O)/C=C/c2ccc(C)cc2)sc2c1CCCC2 | 22% (active)

SMILES | survival
CCC(C(=O)Nc1ccccc1)n1nc(-c2cc(C)ccc2C)ccc1=O (stereo unspecified) | 37% (active)
CCC1CCCCN1Cc1cn2c(-c3ccc(Br)cc3)nnc2s1 (stereo unspecified) | 80% (inactive)
CCCCCn1c(CNC(=O)c2ccc(F)cc2)nc2ccccc21 | 68% (inactive)
CCN1CCc2nc3sc(C(=O)Nc4ccccc4OC(F)(F)F)c(N)c3cc2C1 | 44% (active)
Cc1ccc(-n2ncc3c(NC4CCCCC4)ncnc32)cc1 | 88% (inactive)
O=C(NCCc1ccccc1)C(=O)NCC(c1cccnc1)N1CCN(c2ccccc2)CC1 (stereo unspecified) | 51% (inactive)
CCOc1ccccc1CNS(=O)(=O)c1cnc(N)nc1 | 79% (inactive)
Cc1cccc2c1-c1sc(C(=O)N(C)c3cccc(Cl)c3)cc1CO2 | 0% (active)
CCc1ccc(-n2nc(C)c3c(C)cc(=O)n(CC(=O)Nc4cc(Cl)ccc4OC)c32)cc1 | 52% (active)
Cc1c(C(=O)N(Cc2ccc(N(C)C)cc2)CC2CCCO2)oc2ccc(Br)cc12 (stereo unspecified) | 58% (inactive)
CCS(=O)(=O)N1CCCc2cc(C(=O)Nc3cccc(C(C)=O)c3)ccc21 | 89% (inactive)
CCOC(=O)c1c(NC(=O)CS(=O)(=O)c2ccc(C)cc2)sc2c1CCCCC2 | 66% (inactive)
CCOC(=O)C1CCN(C(c2ccc(OCC)cc2)c2c(O)cc(C)n(CCOC)c2=O)CC1 (stereo unspecified) | 67% (inactive)
CCOc1ccc(S(=O)(=O)c2cc3cccc(OCC)c3oc2=O)cc1 | 100% (inactive)
COc1ccc(C(=O)Nc2nnc(SCc3cc(=O)n4cccc(C)c4n3)s2)cc1 | 72% (inactive)
COc1ccc(CNC(=O)CCc2c(C)nc3c(c2C)c(=O)n(C)c(=O)n3C)cc1 | 115% (inactive)
O=C(Cn1c(=O)sc2ccccc21)Nc1ccc(O)cc1 | 70% (inactive)
O=C(Nc1ccccc1C(F)(F)F)c1noc2c1CCCC2 | 63% (inactive)
CCOCCCNC(=O)CCC(=O)NNc1nc2ccccc2c2nc(-c3ccccc3)nn12 | 83% (inactive)

SMILES | survival
CCOc1ccc(CN2C(=O)c3ccccc3Sc3ccc(C(=O)NCCc4ccccc4)cc32)cc1 | 58% (inactive)
COc1ccccc1NC(=O)CN1C(=O)CC(c2ccc(C)c(C)c2)=Nc2ccccc21 | 84% (inactive)
N#C/C(=C/c1ccc(Cl)cc1Cl)c1nc2ccccc2c(=O)[nH]1 | 70% (inactive)
CCOc1ccc(-c2nc(Cn3ccn4nc(-c5ccc(OCC)c(Cl)c5)cc4c3=O)c(C)o2)cc1 | 96% (inactive)
Cc1ccc(NC(=O)c2oc3ccc(S(=O)(=O)N(C)C4CCCCC4)cc3c2C)cc1Cl | 95% (inactive)
Cc1oc(-c2cccc(Cl)c2)nc1CSCC(=O)NCc1ccccc1Cl | 0% (active)
Cc1ccc(Cl)cc1-n1c(SCC(=O)NCc2ccccc2)nc2n[nH]c(C)c2c1=N | 81% (inactive)
COc1cccc(C(=O)CN2C3=NCCN3c3ccccc32)c1 | 106% (inactive)
CC(C)C[C@H](N)c1nnc(SCc2ccc(Cl)cc2Cl)o1 | 38% (active)
Cc1cccc(C)c1OCC(=O)N1CCC(c2nc3ccccc3o2)CC1 | 86% (inactive)
Cc1cccc(NC(=O)CSc2nc3ccccc3nc2N2CCCCC2)c1C | 75% (inactive)
CCc1cccc(NC(=O)C2CCN(S(=O)(=O)c3cccc(-c4noc(C)n4)c3)CC2)c1 | 73% (inactive)
Cc1c(Cl)cccc1NC(=O)c1ccc2c(c1)CCCN2S(C)(=O)=O | 70% (inactive)
CCc1cccc(NC(=O)C2CCCN(c3ncccn3)C2)c1 (stereo unspecified) | 80% (inactive)
Cc1cccc(N(CC(=O)NCCSc2ccc(Cl)cc2)S(=O)(=O)c2ccccc2)c1C | 49% (inactive)
Cc1cccc(Nc2cc(C)nc3nc(Cc4ccc(Cl)cc4)nn23)c1 | 36% (active)
COc1ccc(Cl)cc1NC(=O)C1CCN(S(=O)(=O)c2ccc(F)cc2)CC1 | 43% (active)
COc1ccccc1CNc1nc2ccc(C)cc2n2nnnc12 | 17% (active)
